Source: ChEMBL document CHEMBL3988442, “University of Dundee, Small-Polar-MMV Screening Library” (2021)
About 13,000 (27%) of roughly 48,000 compounds showed an effect of 50% or more. This is one part of the list.

Each compound was assayed on Wolbachia pipientis (assay: Anti-Wolbachia Cell-Based Screen). Conditions: 5 µM.
Type: functional
Parameters: scale not given: in the data most compounds retested in dose-response had high values

Structure (SMILES)	Percent Effect [%]
COc1ccc(C(CNC(=O)Nc2cn[nH]c2)N2CCOCC2)cc1 (configuration not stated)	-0.482
O=C(NCC1CC1)C1CCCN(c2cccc(C(F)(F)F)n2)C1 (configuration not stated)	-14.15
c1cc(CNc2nnc(Cc3ccsc3)o2)cs1	-17.73
Cc1nsc(NC(=O)N2CCN(Cc3ccccc3F)C(=O)C2)n1	-10.42
CCCNC(=O)c1ccc2c(OC)n(C)nc2c1	-11.42
CN(C)C(C(=O)N1Cc2ccccc2C1)c1ccccc1F (configuration not stated)	-6.272
O=C(Cc1ccsc1)N1CCc2ccc(=O)n(CC3CC3)c2CC1	-8.117
O=C(Cn1cc(I)cn1)N1CCc2ccccc2C1	13.89
O=C(c1ccccc1)N1C[C@@H]2CC[C@H](C1)N(C(=O)CN1CCOCC1)C2	-9.595
O=C(COCc1nc(-c2ccncc2)no1)N1CCCC1	-11.18
CSc1cccc(CN2CCC(CCC(=O)NC3CC3)CC2)c1	0.2093
O=C(c1cnco1)N1CCCC(Cc2nccs2)C1 (configuration not stated)	-3.557
CC(=O)N1CCC2(CC1)CC[C@@]1(C(=O)N(C)C)CN(S(C)(=O)=O)C[C@@H]21	-18.69
O=C(c1ccoc1)N1CC[C@@H]2[C@@H](CC1)OCCN2c1cccnc1	-2.409
COc1c(Br)cccc1CCNC(=O)c1csnn1	-2.024
Cc1cc(NS(=O)(=O)c2ccc(C(=O)O)cc2F)ccc1F	102.3
CN(C)CCOc1cccc(CN2CCCC3(C2)CN(C)C(=O)O3)c1 (configuration not stated)	103.2
CCn1cc(NC(=O)C2CCN(CC(=O)NCC(C)C)CC2)cn1	118.6
Cc1cc(CN(C)C2CCCN(Cc3noc(C)n3)C2)on1 (configuration not stated)	4.561
CC(C)NCC1(O)CCCN(CCC2CCCCC2)C1=O (configuration not stated)	-46.74
COc1ccccc1CN1C[C@@H]2CN(Cc3cccnc3)CCO[C@@H]2C1.O=C(O)C(F)(F)F.O=C(O)C(F)(F)F.O=C(O)C(F)(F)F	-7.53
Cc1ccn(CCNc2ncnc3c2CCN(Cc2ncc[nH]2)CC3)n1	5.519
Cc1ccccc1CNC(=O)N1C[C@H]2C[C@H](C(=O)N(C)C)[C@@H](C1)O2	-3.016
CS(=O)(=O)c1ccc2c(c1)N(C(=O)c1cccc(F)c1)CCC2	5.094
Cc1cn[nH]c1C1COCCN1Cc1cscn1 (configuration not stated)	126.8

Structure (SMILES)	Percent Effect [%]
CCCn1ccnc1SCC(=O)NC(Cc1ccccc1)C(C)=O (configuration not stated)	22.6
Cc1ccc(N2CCC(CCN3CCCC3=O)CC2)nn1	86.49
CCN(CC)C1(Cc2cc(-c3cccc(O)c3)on2)COC1	-3.325
O=C(NC1CCN(c2ccccc2OC(F)F)C1)c1cccnc1 (configuration not stated)	-18.54
N#Cc1ccc(CN2CCCN(CCCn3cncn3)CC2)cc1	-13.2
CCN1CCCN(C(=O)c2cnc(OC(C)C)c(Cl)c2)CC1	20.31
CCc1ccc(OCC(O)CN2CCN(CCO)CC2)cc1.Cl.Cl (configuration not stated)	85.64
Cc1ccc(CN2C[C@@H]3[C@@H](C(=O)NCC(C)C)CCS(=O)(=O)[C@@H]3C2)cc1.O=C(O)C(F)(F)F	114.4
Cn1nccc1CNC(=O)NC1CCN(c2ncccc2Cl)C1 (configuration not stated)	-9.354
CC(C)(C)c1cc(NC(=O)CN(Cc2ccco2)Cc2cccs2)on1	15.1
CN1CCC(n2nc(Cc3cccc(Cl)c3)nc2Cn2ccnc2)CC1	-3.422
CCc1nccn1CCC(=O)N1CC[C@@H](c2ccc(F)cc2)[C@H](O)C1	-13.2
CC(C)(C)CN1CC[C@H](c2nnc(Cc3c[nH]c4ccccc34)o2)C1	1.678
CNC(=O)C1CCN(CC(=O)Nc2cc(C(C)C)no2)CC1	108.1
COc1cccc(N2CCN(Cc3ncc[nH]3)CC2=O)c1	-4.353
c1cc2c(cc1-c1noc3c1CN(C1CCSC1)CC3)OCO2 (configuration not stated)	2.821
CCOCCC(=O)NCc1ccnc(NC2CC2)c1	-81.15
Cc1nc[nH]c1C(=O)N1CC[C@@H](NC(=O)c2ccccn2)[C@H](O)C1	-7.66
CCn1cnnc1CNC(=O)NC(c1ccc(OC)cc1)C1CC1 (configuration not stated)	-3.354
CCc1ncnc2c1CCN(C(=O)Cc1ccccn1)CC2	-1.286
CN(CCCc1ccccc1)Cc1nc2c(cnn2C)c(=O)[nH]1	-1.148
O=C1N(Cc2cccc(F)c2)CCC12CCCN(c1ncc(F)cn1)C2 (configuration not stated)	102
Cc1nc(O)cc(C2CCCN(C(=O)c3cccc(N(C)C)c3)C2)n1 (configuration not stated)	2.27
CC(C)(C)c1nccc(N2CCC(OCCN3CCCCC3)C2)n1 (configuration not stated)	4.599
O=C(c1ccoc1)N1CCO[C@]2(CCC[C@@H]2COCc2ccncc2)C1	-6.569

Structure (SMILES)	Percent Effect [%]
CCN1CCN2CCCN(S(=O)(=O)c3ccc(S(C)(=O)=O)cc3)C2C1=O (configuration not stated)	10.86
O=C(Nc1ccccc1)C1CCCN(C(=O)Cn2cncn2)C1 (configuration not stated)	9.271
Cc1nc(C)n(CC2CCCN(c3ncnc4sccc34)C2)n1 (configuration not stated)	4.886
CN(C)c1ccc(C(=O)N2CCCN(Cc3cscn3)CC2)nn1	113.8
CN1CCC(c2cccc(Cc3ccc(C(F)(F)F)cc3)n2)CC1	90.57
CC(C)CC(=O)N(C)Cc1nc(C(F)(F)F)cs1	105.6
Cc1cnn(CC2CCCN2CC(=O)N(C)Cc2ccsc2)c1 (configuration not stated)	-8.163
CC1(C)OC(=O)N(CCCOc2ccc(F)cc2)C1=O	96.74
CC(C)c1nc2c(n1C)CCN(CC(=O)Nc1nccs1)C2	-1.818
Cc1cc(C(=O)NC2CCN(CC(N)=O)CC2)nn1C(C)(C)C	133.1
Cc1ccc([C@@H]2CN(S(=O)(=O)c3cc(C)ccc3F)C[C@H]2N(C)C)cc1	-17.89
Cc1cc(C)n(CCC2CC(=O)Nc3cc4[nH]ncc4cc32)n1 (configuration not stated)	5.657
NC1CCCCN(Cc2ccccc2CS(=O)(=O)c2ccccc2)C1 (configuration not stated)	-12.21
Cc1nc(N(C)C)ncc1C(=O)N(Cc1ccncc1)CC1CCCO1 (configuration not stated)	-9.755
CC(=O)c1ccc(N2CCN(C(=O)c3cnn4c3OCCC4)CC2)cc1	108.1
Cc1cccc(CN2CCC3(CCCN(C(=O)c4ccsc4)C3)C2=O)n1.O=C(O)C(F)(F)F (configuration not stated)	-5.258
O=C(C1CCCC1)N1CCOC(c2nc(-c3ncccn3)no2)C1 (configuration not stated)	90.83
COCC(=O)NCc1cccnc1-n1cnc2ccccc21	13.4
CSCCCN1CCC[C@]2(C(=O)O)CN(c3cnccn3)CC[C@@H]12	-18.46
CCOC(=O)N1CCN(C(=O)c2cc(-c3ccccc3F)on2)CC1	1.064
CNc1cncc(C2CCCN2Cc2c[nH]cn2)n1 (configuration not stated)	-2.81
CC(=O)Nc1nc2c(s1)C1(CCCC1)Nc1ccccc1S2	63.28
CCN(Cc1ccccc1)C(=O)CN1CCCCC1Cn1cncn1 (configuration not stated)	-8.051
Cc1ccc(NC(=O)CNc2cccc3c2CCCC3)c(Br)c1	9.995
CN(C(=O)Cn1nc(-c2ccc(F)cc2)oc1=O)C1CCS(=O)(=O)C1 (configuration not stated)	-25.19

Structure (SMILES)	Percent Effect [%]
Cc1nnc(N2CCOC(C)(C(=O)N(C)C)C2)c2ccccc12 (configuration not stated)	78.63
COc1ccc(-c2nnc(CNCCn3cc(C)cn3)o2)cc1	93.96
O=C(CCc1nc(Cl)n[nH]1)N1CCC2(CCCN(CC3CCC3)C2=O)C1 (configuration not stated)	-5.22
Cc1nnc(CN(Cc2ccc3c(c2)OCO3)C2CCC(C)CC2)o1 (configuration not stated)	119.4
CC(=O)N1CC(C)CN(Cc2ccon2)c2ccccc21 (configuration not stated)	7.641
COc1ccc(CCC(=O)Nc2cccnc2N2CCCC2)cc1Br	3.443
COc1ccccc1C(=O)NC(c1ccccn1)[C@H]1CC[C@H](CN)CC1 (some centres not stated)	100.4
CCc1nsc(NC2CCCn3nc(COC)nc32)n1 (configuration not stated)	-2.766
Cc1ccc(CN2CC3(CCN(S(=O)(=O)c4ccccc4)C3)C2)o1	-20.52
O=C(NCCC(=O)N1CCCc2ccccc21)c1ccc(F)cc1F	138.5
CCCN(CC1CC1)S(=O)(=O)c1ccc(NC(C)=O)cc1	9.5
O=C(O)c1cn(CC2CCCN(c3cnc4ccccc4n3)C2)nn1 (configuration not stated)	0.3718
Cc1n[nH]c(C)c1NC(=O)CN1CCN(c2nccs2)C(C)C1 (configuration not stated)	95.63
CCOCc1nn(C)c2c1CN(C(=O)c1ccno1)CC2	-1.809
CCOCCCn1c(NC(=O)c2cnc(C)cn2)nc2ccccc21	19.12
CNC(=O)C1Cn2ccnc2C2(CCN(CCF)CC2)O1 (configuration not stated)	3.54
Cc1nn(C)c2nc(O)cc(C(F)(F)C(F)(F)F)c12	1.264
CC(C)CN1CCN(S(=O)(=O)c2cn(C)cn2)Cc2cccnc21.O=C(O)C(F)(F)F.O=C(O)C(F)(F)F	-3.796
CC(C)N1CCCC(C(=O)N2CCN(c3nsc4ccccc34)CC2)C1 (configuration not stated)	104.9
O=C(O)c1csc(S(=O)(=O)N2CCN(Cc3c(F)cccc3Cl)CC2)c1	1.307
Cc1cc(C)c2c(N3CCN(CCN4CCOCC4)CC3)ncnc2n1	8.578
COc1ncccc1CNC(=O)C1=NN(c2ccccc2)C(=O)CN1	17.13
